# Laboratory results reported in PubChem BioAssay (NCATS).
# Inconclusive results are not listed. Active and inactive are the calls of the source. Unless noted, calls follow the shape of the dose curve; as a rule, active = well fitted curve in the direction sought with a large enough effect; inconclusive = small, poorly fitted or top-dose-only effect, or another doubt; inactive = no such curve, though single readings can be large; an effect the other way counts as inactive or inconclusive.
# Key:
# [1] = Quantitative High-Throughput drug screen in 47 multiple myeloma cell lines against the NCATS MIPE library collection: KMS11_JCRBsus cell viability assay (AID 1919873); also: nearly all actives have a fitted effect of over 50% in size; also: potency is read from the fitted curve at half-maximal effect
# Procedure, shortened: (§1)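 Readout: median RLU from CellTiter-Glo after 5 min at room temperature. Preceding step was 48 h drug treatment of 500 cells/well at 37 °C, 5% CO2, with DMSO-only and media-only control wells.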
# [2] = Quantitative High-Throughput drug screen in 47 multiple myeloma cell lines against the NCATS MIPE library collection: KMS28BM_JCRB cell viability assay (AID 1919874); also: nearly all actives have a fitted effect of over 35% in size; also: potency is read from the fitted curve at half-maximal effect
# Procedure, shortened: as §1
# [3] = qHTS drug screen for cell cycle checkpoint inhibitors in PARPi-resistant BRCA-mutant ovarian cancer cell lines. (AID 1963452; calls by dose curve); settings: PEO1/OlaR viability, CellTiter-Glo luminescence, 96 h, stronger effect = lower value
# Procedure, shortened: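 PEO1, PEO4 and PEO1/OlaR ovarian cancer cells, 600 per well, exposed 96 h at 37C to a dilution series. Viability read by CellTiter-Glo luminescence, normalized to DMSO and empty wells; activity summarized as Z-AUC.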
# [4] = qHTS for identification of novel therapeutic agents for treatment of microphthalmiaassociated transcription factor (MiT) renal cell carcinoma (RCC) (AID 1963991); settings: CellTiter-Glo, 48 h, stronger effect = lower value
# Procedure, shortened: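 Three TFE3-fusion RCC lines (UOK109, UOK124, UOK145), 500 cells/well in complete medium, were treated with MIPE 4.0 compounds for 48 hours at 37 C. Viability was by CellTiter-Glo luminescence, normalized to DMSO (100%) and empty wells (0%); curves fitted over 11 concentrations.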
# [5] = tested on: AA1029; experiment: qHTS profiling for inhibitors of Plasmodium falciparum proliferation (AID 504749);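 also: 0% = DMSO vehicle and full inhibition = artemisinin control; nearly all actives have a fitted effect of over 60% in size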; settings: P. falciparum in erythrocytes, SYBR Green DNA, 72 h; series mostly up to 28.7 µM
# Procedure, shortened: (§2)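 Fluorescence of SYBR Green-bound parasite DNA, read at 485/535 nm, served as the growth measure. Infected erythrocytes were cultured with compound 72 h; artemisinin (0.29 uM) and DMSO wells defined the normalization range.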
# [6] = tested on: ATS189; experiment: as above; settings: P. falciparum in erythrocytes, SYBR Green DNA, 72 h; series mostly up to 28.7 µM
# Procedure, shortened: as §2
# [7] = tested on: CP185; experiment: as above; settings: P. falciparum in erythrocytes, SYBR Green DNA, 72 h; series mostly up to 28.7 µM
# Procedure, shortened: as §2
# [8] = tested on: CP191; experiment: as above; settings: P. falciparum in erythrocytes, SYBR Green DNA, 72 h; series mostly up to 28.7 µM
# Procedure, shortened: as §2
# [9] = tested on: CP192; experiment: as above; settings: P. falciparum in erythrocytes, SYBR Green DNA, 72 h; series mostly up to 28.7 µM
# Procedure, shortened: as §2
# [10] = tested on: CP194; experiment: as above; settings: P. falciparum in erythrocytes, SYBR Green DNA, 72 h; series mostly up to 28.7 µM
# Procedure, shortened: as §2
# [11] = tested on: CP201; experiment: as above; settings: P. falciparum in erythrocytes, SYBR Green DNA, 72 h; series mostly up to 28.7 µM
# Procedure, shortened: as §2
# [12] = tested on: CP211; experiment: as above; settings: P. falciparum in erythrocytes, SYBR Green DNA, 72 h; series mostly up to 28.7 µM
# Procedure, shortened: as §2
# [13] = measured here: PEO1 parental Z-AUC
# [14] = TFE3-RCC UOK109 viability, measured here: UOK109 Z-AUC
# [15] = TFE3-RCC viability, measured here: UOK124 Z-AUC
# [16] = TFE3-RCC viability, measured here: UOK145 Z-AUC
smiles,measurement,setting,value
Cc1[nH]nc2ccc(-c3cncc(OC[C@@H](N)Cc4c[nH]c5ccccc45)c3)cc12,Potency,[1],0.372 µM (active)
same,Potency,[2],0.296 µM (active)
same,Z-AUC,[3],-2.34 (inactive)
same,Z-AUC,[3]; [13],-1.86
same,Z-AUC,[3]; measured here: PEO4 Z-AUC,-2.37
O=C1CCC[C@@H]2[C@H]3CCCN4CCC[C@@H](CN12)[C@@H]34,Potency,[1],inactive
same,Potency,[2],inactive
C[C@]12CC[C@H]3[C@@H](CCC4=CC(=O)CC[C@@]43C)[C@H]1CC[C@H]2OC(=O)CCC1CCCC1,Potency,[1],inactive
same,Potency,[2],inactive
same,Z-AUC,[3],-0.757 (inactive)
same,Z-AUC,[3]; [13],-0.855
same,Z-AUC,[3]; measured here: PEO4 Z-AUC,-0.842
O=C(Oc1ccc([N+](=O)[O-])cc1)N1CCC(C(O)(c2ccc3c(c2)OCO3)c2ccc3c(c2)OCO3)CC1,Potency,[1],inactive
same,Potency,[2],inactive
same,Z-AUC,[3],0.0942 (inactive)
same,Z-AUC,[3]; [13],0.266
same,Z-AUC,[3]; measured here: PEO4 Z-AUC,0.407
Cc1c(N)nc([C@H](CC(N)=O)NC[C@@H](N)C(N)=O)nc1C(=O)N[C@H](C(=O)N[C@@H](C)[C@H](O)[C@@H](C)C(=O)N[C@@H](C(=O)NCCc1nc(-c2nc(C(=O)NCCC[S+](C)C)cs2)cs1)[C@@H](C)O)C(O[C@H]1O[C@H](CO)[C@H](O)[C@@H](O)[C@@H]1O[C@H]1O[C@H](CO)[C@@H](O)[C@H](OC(N)=O)[C@H]1O)c1cnc[nH]1 (some centres not stated),Potency,[1],inactive
same,Potency,[2],7.43 µM (active)
c1ccc(CCCN2CCN(CCOC(c3ccccc3)c3ccccc3)CC2)cc1,Potency,[1],20.9 µM (active)
same,Potency,[2],20.9 µM (active)
N=c1c2c(-c3ccccc3)c(-c3ccccc3)n(Cc3ccccc3)c2ncn1C1CCC(O)CC1 (configuration not stated),Potency,[1],2.09 µM (active)
same,Potency,[2],3.32 µM (active)
same,Z-AUC,[3],0.292 (inactive)
same,Z-AUC,[3]; [13],-0.41
same,Z-AUC,[3]; measured here: PEO4 Z-AUC,-0.216
CO[C@H]1CCC(O[C@H]2C[C@H]([C@]3(C)CC[C@]4(C[C@H](O)[C@@H](C)[C@@H]([C@@H](C)C=C(C)C(=O)[C@H](C)C[C@H](C)C(=O)O)O4)O3)O[C@]3(O[C@@H]([C@H]4O[C@@](O)(CO)[C@H](C)C[C@H]4C)C[C@H]3C)[C@H]2C)O[C@H]1C (some centres not stated),Potency,[1],0.935 µM (active)
same,Potency,[2],0.332 µM (active)
CC[C@@H](C(N)=O)N1CCCC1=O,Potency,[1],inactive
same,Potency,[2],inactive
same,Z-AUC,[3],-0.418 (inactive)
same,Z-AUC,[3]; [13],-0.901
same,Z-AUC,[3]; measured here: PEO4 Z-AUC,-0.237
same,z-score,[4]; [14],1.12
same,z-score,[4]; [15],0.779
same,z-score,[4]; [16],0.655
CN(C)[C@@H]1C(=O)C(C(N)=O)=C(O)[C@@]2(O)C(=O)C3=C(O)c4c(O)cccc4[C@@](C)(O)[C@H]3[C@H](O)[C@@H]12,Potency,[1],inactive
same,Potency,[2],inactive
same,Z-AUC,[3],-0.415 (inactive)
same,Z-AUC,[3]; [13],-0.31
same,Z-AUC,[3]; measured here: PEO4 Z-AUC,0.0838
same,z-score,[4]; [14],2.05
same,z-score,[4]; [15],0.404
same,z-score,[4]; [16],0.671
same,Potency,[5],inactive
same,Potency,[6],inactive
same,Potency,[7],inactive
same,Potency,[8],inactive
same,Potency,[9],inactive
same,Potency,[10],inactive
same,outcome,[11],inactive
same,Potency,[12],inactive
CC(=Cc1csc(C)n1)[C@@H]1C[C@H]2O[C@@H]2CCC[C@H](C)[C@@H](O)[C@@H](C)C(=O)C(C)(C)[C@@H](O)CC(=O)O1,Potency,[1],inactive
same,Potency,[2],inactive
same,z-score,[4]; [14],-3.27
same,z-score,[4]; [15],-1.59
same,z-score,[4]; [16],-2.88
